Assay outcomes (PubChem)
Compounds with a hit are over-represented: about 3.6% of the library has one in this group of screens.
Hsp90 Hop PPI – changes Hsp90-Hop TPR2A binding signal, up or down; actives 0.44% (n = 71,000); AlphaScreen TPR2A-His6 binding biotin-Hsp90 C-terminal peptide; Potency, µM (doses to about 57 µM), inactives show at the top dose activity change, negative = inhibition; active = well fitted curve in either direction with a large enough effect; inconclusive = small, poorly fitted or top-dose-only effect, or another doubt; also: % is scaled to controls: 0 for no effect and ±100 for the full control effect
15-hLO inh – inhibitors of human 15-lipoxygenase (ALOX15); purified 15hLO-1, xylenol orange hydroperoxide absorbance; Potency, µM (series often up to 57.1 µM), for the others: at the top dose activity change, negative = inhibition, hits mostly inhibitors; actives 1.4% (n = 74,000); P16050; also: % is scaled to controls: 0 for no effect and ±100 for the full control effect; nearly all actives have a fitted effect of over 55% in size
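Inhibition is scored from a chromogenic endpoint. After 15 min enzyme-compound contact, arachidonic acid (50 uM final) reacts 6 min with 40 nM 15hLO-1 at room temperature, then Fe-XO reagent is added for 30 min and absorbance ratio recorded.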
CRE Fsk mod – modulators of forskolin-stimulated CRE signaling in CHO cells; CHO CRE-bla reporter (cAMP response element driving beta-lactamase), forskolin EC10, beta-lactamase ratio; Potency, µM (series often up to 38.2 µM), without a hit: at the top dose activity change, negative = inhibition, hits mostly activators; actives 2.5% (n = 71,000); active = well fitted activation curve with a large enough effect in the signal ratio, with a control signal flat, not every such curve was filed as active; inconclusive = small, poorly fitted or top-dose-only effect, or effect the other way, or a change in a side signal; the % refers to the signal ratio; also: % of control where 0% means no effect
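The 460nm/530nm emission ratio after CCF4 loading defined %Activity, from which AC50 values were obtained. CRE-bla CHO cells received compound dilution series together with an EC10 level of NKH 477 for 3 hours at 37 degrees Celsius.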
Tau fil binding – binds recombinant human tau filaments; P10636; recombinant tau filaments, thioflavin S fluorescence, 15 h; filaments grown with octadecylsulfate alongside compound; Potency, µM (doses to about 57.1 µM), for the others: at the top dose activity change, negative = inhibition; actives 2% (n = 71,000); AID 596;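 also: % is scaled to controls: 0 for no effect and ±100 for the full control effect; actives lower thioflavin S fluorescence by blocking filaments or displacing dye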
Target sequence (P10636 whole entry, looked up): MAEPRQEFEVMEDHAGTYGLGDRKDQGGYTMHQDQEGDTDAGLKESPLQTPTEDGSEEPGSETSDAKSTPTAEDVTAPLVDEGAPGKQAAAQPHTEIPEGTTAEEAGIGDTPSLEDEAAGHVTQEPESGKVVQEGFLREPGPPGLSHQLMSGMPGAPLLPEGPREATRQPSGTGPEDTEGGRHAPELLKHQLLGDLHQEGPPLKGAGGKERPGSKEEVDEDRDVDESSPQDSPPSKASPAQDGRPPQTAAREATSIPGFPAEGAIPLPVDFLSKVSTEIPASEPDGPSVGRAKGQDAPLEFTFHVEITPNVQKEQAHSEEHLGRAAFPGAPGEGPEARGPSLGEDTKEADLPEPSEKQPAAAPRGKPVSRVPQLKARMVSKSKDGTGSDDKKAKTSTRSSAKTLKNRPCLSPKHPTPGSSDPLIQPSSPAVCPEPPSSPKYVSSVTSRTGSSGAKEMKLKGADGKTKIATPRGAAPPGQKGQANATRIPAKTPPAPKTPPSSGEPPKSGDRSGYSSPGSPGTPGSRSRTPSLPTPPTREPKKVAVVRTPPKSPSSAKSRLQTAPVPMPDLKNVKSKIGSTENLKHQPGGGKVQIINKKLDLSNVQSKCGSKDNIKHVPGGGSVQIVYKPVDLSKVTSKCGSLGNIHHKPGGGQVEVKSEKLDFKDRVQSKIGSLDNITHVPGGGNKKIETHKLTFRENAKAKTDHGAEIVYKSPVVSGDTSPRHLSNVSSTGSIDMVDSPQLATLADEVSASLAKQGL
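His-tagged recombinant human tau (exons 2, 3, 10; 1 uM final) fibrillized with 30 uM sodium octadecylsulfate, 15 h at 37 C, in pH 7.4 HEPES buffer with 10 uM thioflavine S and 5 mM DTT. Reduced ThS fluorescence (450/510 nm) marks activity.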
IkB signaling – IkB pathway inhibition in ABC-DLBCL cells | ABC-DLBCL IkBa-CBG/CBR dual luciferase ratio, 4 h; response scale: scaled: untreated 0%, proteasome inhibitor 100% | Potency, µM (series often up to 57.1 µM), for the others: at the highest dose IkBa stabilization activation | actives 0.04% (n = 110,000); active = well fitted curve in the direction sought with a large enough effect in the signal ratio, not every such curve was filed as active; inconclusive = small, poorly fitted or top-dose-only effect, or a change in a side signal; the % refers to the signal ratio;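 also: the direction sought is a rising ratio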
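In this assay, an IκBα–CBG68 fusion accumulates when IKK-driven degradation is blocked; native CBR normalizes for cell number. OCI-Ly3 cells were treated 4 h with compound and doxycycline, then green and red light read after Chroma-Glo addition.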
Starred values were filed as active, the others as inactive; i = inactive; ? = inconclusive; · = not tested or not shown; ! = not active in a repeat; [ ] = dose if it differs, or a comment. Unless noted, calls follow the shape of the dose curve; as a rule, active = well fitted curve in the direction sought with a large enough effect; inconclusive = small, poorly fitted or top-dose-only effect, or another doubt; inactive = no such curve, though single readings can be large; an effect the other way counts as inactive or inconclusive. Potency is read from the fitted curve at half-maximal effect.

SMILES	Hsp90 Hop PPI	15-hLO inh	CRE Fsk mod	Tau fil binding	IkB signaling
Cc1cccc(-c2nc3c4ccccc4nc(NCCc4ccccc4)n3n2)c1	·	·	·	·	0%
COc1ncc2nc(-c3cccs3)c(=O)n(C)c2n1	4%	-8%	3.2µM*	i	-3%[11.4 µM]
Cn1c(SCC(=O)Nc2ccc(N3CCOCC3)c(Cl)c2)nnc1-c1ccccc1	-8%	4%	-5%	10µM*	1%
COc1ccccc1N1CCN(CCn2c(=O)[nH]c3c([nH]c4ccccc43)c2=O)CC1	5%	?	-12%	40µM*	1%
CC(=O)Nc1ccc(NC(=O)c2ccco2)cc1	-3%	1%	1%	-2%	1%
CNCCCCCCCCSc1nc(C(C)C)ccc1C(=O)c1cccs1	-6%	-6%[25.6 µM]	1%	13µM*	0%
CC1CCN(S(=O)(=O)c2ccc3c(c2)CCN3C(=O)Nc2ccc(Br)cc2)CC1	·	·	·	·	-2%
CCCCCCSC1=C(C#N)C(c2ccc(C)o2)CC(=O)N1 (stereo unspecified)	4%	25µM*	3%	12%	0%
COc1ccc(-c2cc(=O)c3ccccc3o2)cc1	·	-2%	·	·	·
CCCn1c2ccccc2c2nc3ccccc3nc21	?	?	?	-17%	-2%
COc1ccc(NC(=O)c2ccco2)cc1NC(=O)c1ccc(OC(C)C)cc1	·	·	·	·	-3%
COC(=O)c1ccc(Nc2cc(C)nc3nc(C)nn23)cc1	-2%	6%	?	5%	0%
CCNc1ncc2nc(C)c(=O)n(CCc3ccccc3)c2n1	0%	4%	2µM*	22%	-2%[11.4 µM]
CC(C)(C)C(=O)Nc1ccc(-c2cn3ccsc3n2)cc1	-3%	-3%	13%	-6%	0%
CN(C)c1ccc(-c2ccncc2)cc1	-4%	11%	6%	14%	-2%
COc1ccc(-c2cc(C(F)(F)F)nc(SCC(=O)Nc3cc(C)on3)n2)cc1OC	5%	-18%	2µM*	-12%	0%
Cc1ccc(S(=O)(=O)c2nc(-c3ccco3)oc2SC(C)c2ccccc2)cc1 (stereo unspecified)	·	·	·	·	0%
COc1ccc(-c2oc(/N=C/N3CCOCC3)c(C#N)c2-c2ccc(OC)cc2)cc1	-20%	-30%	11%	1µM*	-1%
COc1ccc2nc(SCC(=O)N3CCCCCC3)c(C#N)cc2c1	6%	-16%	?	1%	3%
COC(=O)c1c(C#N)c(N)nc2c1CCC2	0%	0%	2µM*	6%	0%
CN(C)CCNC(=O)c1cc2c(=O)n(C)c3ccccc3c2n1C	-1%[2.3 µM]	-6%	?	83%	4%
Cc1cc(Nc2ccccc2Br)n2nc(C)nc2n1	1%	1%	?	-12%	-3%
N#Cc1cccc(-c2cc(-n3ccnc3)ncn2)c1	-8%	?	5%	3%	0%[11.4 µM]
CC1(C)Cc2c(sc3nc(NCCN4CCOCC4)n4ncnc4c23)CO1	-6%	0%	4µM*	-3%	-3%
CN(C)c1ncc2nc(-c3ccccc3)c(=O)n(CCC#N)c2n1	5%	-26%	2.5µM*	327%	-2%[11.4 µM]
SMILES	Hsp90 Hop PPI	15-hLO inh	CRE Fsk mod	Tau fil binding	IkB signaling
CN1CCN(c2ncc3nc(-c4ccc(Cl)cc4)c(=O)n(C)c3n2)CC1	2%	-3%	?	3.2µM*	-6%[11.4 µM]
Cc1cc(=O)cc(C)n1-c1ccccc1N1CCOCC1	-14%	?	?	7.9µM*	3%
CCCOCc1cc(CN2CCN(c3cccc(Cl)c3)CC2)c(O)c2ncccc12	·	·	·	·	25%
NC(=O)c1sc(=S)n(-c2ccc(Br)cc2)c1N	?	10µM*	-25%	-19%	?
CC1CCc2sc3nc(NCc4ccco4)n4ncnc4c3c2C1 (stereo unspecified)	1%	-16%	?	21%	-2%
COc1ccc(-c2cc(C(F)(F)F)nc(SCCC(=O)Nc3ccc(O)cc3)n2)cc1	·	·	·	·	-2%
